Unmarked numbers belong to inactive results.
system: gramicidin D channels in DC22:1PC lipid vesicles (bilayer-modifying potency); experiment: initial Tl+ fluorescence quench rate relative to no-drug control (NormRate, gramicidin monomer-dimer shift) (ratio (fold of control)); higher = stronger bilayer-modifying effect (equilibrium shifted toward conducting dimers), active = 1.5 or more; details: 10 µM; lipid concentration 50 µM; temperature: 25 °C
Description: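 Stopped-flow fluorescence quench assay: ANTS-loaded DC22:1PC large unilamellar vesicles doped with gramicidin D (1:2000), 50 µM lipid, equilibrated 10 min with 10 µM drug (0.1% DMSO), mixed with Tl+ quench buffer at 25°C. Initial quench rate (Tl+ influx) was fitted with a modified stretched exponential and normalised to the no-drug control rate (NormRate); duplicates from two independent LUV preparations (triplicates for 7 drugs).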

Structure (SMILES)	initial Tl+ fluorescence quench rate
COc1cc2ncnc(NC3CCN(Cc4ccccc4)CC3)c2cc1OC	1.04
O=C(Cn1ccnc1[N+](=O)[O-])NCc1ccccc1	1.01
COC(=O)c1ccc(F)cc1NS(=O)(=O)c1cccc(-c2cnn(Cc3ccccc3)c2)c1	1.25
COc1ccc(-c2nnc3ccc(-c4cccc(C(C)C)c4)cn23)cc1OC	2.38 (active)
O=C(CN1CCOCC1)Nc1ccc2ncnc(Nc3ccc(OCc4cccc(F)c4)c(Cl)c3)c2c1	6.71 (active)
c1ccc(Oc2ccc(-c3cc(CN4CCOCC4)[nH]n3)cc2)cc1	1.7 (active)
CS(=O)(=O)N1CCC(Cn2nc(Cc3cccc4ccccc34)c3c(N)ncnc32)CC1	1.47
Cc1ccc(C(=O)Nc2ccc(S(=O)(=O)O)c3cc(S(=O)(=O)O)cc(S(=O)(=O)O)c23)cc1NC(=O)c1cccc(NC(=O)Nc2cccc(C(=O)Nc3cc(C(=O)Nc4ccc(S(=O)(=O)O)c5cc(S(=O)(=O)O)cc(S(=O)(=O)O)c45)ccc3C)c2)c1	2.56 (active)
